From the supplement of paper PMC6555819 come the findings set out here.

The test system of the first assay is PPARg:RXRa (NR concentration 180 nM, RXRa partner concentration 90 nM). Put plainly: PBM binding z-score (relative to random genomic background probes); higher = stronger binding; sequences stand for … in GC…GCGATTGACAGCGTAGAATGAAGG
An outline of the steps:
(§1)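 For binding z-scores, the reference was random background probes on custom Agilent 4×180K protein-binding microarrays. These arrays were incubated 1 h with ligand-free nuclear receptor dimers in PBS pH 7.4, 2% milk, 0.02% Triton X-100, 1 mM DTT, 0.2 mg/mL BSA and 0.4 mg/ml salmon testes DNA. Fluorescence was scanned after antibody detection of each partner (one per run) and regression-normalized.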
The sequence TGAATCAGGTTATAAGATCAGGGAACGTTGCAAA yielded a PBM binding z-score of 0.475.

On to ACTAGCAGGCCAGGTTTGGGTCACTCAAACAAAG, for which the PBM binding z-score is -0.123.

In turn, TCTTGTAGATCAAAAGGAGGTTAAGAAAGATCGA gave a PBM binding z-score of 0.335.

Consider TTACCAAGGTGAAAGGACGTTGATGCACGCCTTG, for which the PBM binding z-score was determined as 2.29.

For ATCGAAAGGTAGTGAGGTGAGTATACAGAAAGGC, the PBM binding z-score turned out to be 0.582.

As for ACTAGCAGGCCAAGTTTGGGTCAATCAAACAAAG, the PBM binding z-score is -0.0982.

CGAACTAGGTCATTGACAGGAGAGTGAATAGTAA had a PBM binding z-score of 7.41.

In the case of GCATATAGGTAATACAAGGGGAAAGTCCGATTGT, the PBM binding z-score came out at 0.908.

In turn, CAAACTAGGTCAAGGTCATAGTCGGTTTGTGCCA showed a PBM binding z-score of 9.25.

CAAACTAGCTCAAAGGTCAAAGTCGAGCCAACCA gave a PBM binding z-score of 9.32.

Take TAGCTTAGGTCATTGGGCCAGTATAGTACGCATC: the PBM binding z-score was 2.96.

TGAATGAGGTTAAAGATCGGGGAACGTGGCGTCG: the PBM binding z-score stood at 4.54.

CAGCCTAGATCAGGGCCAGTATAGGAGGAACGTT came in with a PBM binding z-score of 0.274.

In the case of ACTATTAGTTGAGACAAGGGCAACCGATAGGTTG, the PBM binding z-score amounted to 0.795.

In turn, GGAACGAGGGCATTCGAGTTGGTAGCATGGCGAT registered a PBM binding z-score of 0.508.

ATCTCTAGGTAAAAATTCAGTGAATCCCGAGGAT: the PBM binding z-score worked out at 0.62.

In turn, CCTACAGGGCCACGAAAGGTCATTGATTCAGTGA had a PBM binding z-score of 1.86.

For CGTCCAAGGTCAATGCTAGGTCAGTGAGAGCATT, the PBM binding z-score was found to be 4.1.

A further assay has as its system PPARg:RXRa 270nM:90nM, anti-RXR (NR concentration 270 nM, RXRa partner concentration 90 nM). Described as above. Put shortly:
as §1
As for TCTTGCAGATCAAAGGTTAAGAAAGCCGAAGCCT, the PBM binding z-score was 6.41.

In turn, CCGAGTGGGTTATGGGGCATTCAGGCAACGGTGA came in with a PBM binding z-score of 3.77.

ATCTCTAGGTAAAGTTCACTGAAAGATCGATAGA: the PBM binding z-score came out at 5.61.

Sequence TGAATGAGGTGATAAGATCAGGGAACGTTGCAAA returned a PBM binding z-score of 1.24.

With AGCATGAGGTTATACGTAGATCAGGGAAGAAAGT, the PBM binding z-score amounted to 0.729.

As for AGTCGAAGTTCAGGACGAGGTAACGTAAAGCACG, the PBM binding z-score was 1.11.

As for CCGACTGGGACATAAGGTTACCATAAGCCAGCCC, the PBM binding z-score is 2.59.

ATACCAAGGTGGTCGTGAGGTCGTTGATACTAAC: the PBM binding z-score came out at 0.0614.

In turn, AAAATGAGGTTATTAAGATCAGGGAATTGCGGTC yielded a PBM binding z-score of 2.19.

In turn, GCTGCTAGGTCAGTTTGGTCAGCTAACGGGTACG yielded a PBM binding z-score of 0.678.

TCATGTAGGTAAAGGTGAAAGTCGAACGATATGA had a PBM binding z-score of 4.72.

Sequence CAAACTAGTTCACCGGAAGGTCAAAGTCCGCATG had a PBM binding z-score of 2.85.

CGTCCAAGTTCAGAGAGGTCAGTGAATGCCGAGT: the PBM binding z-score came to 1.5.

With CCTCGGAGGACTACAGGAGGTCAGAGCTGCCAGA, the PBM binding z-score is -0.104.

Sequence TGAATGAGGTTATAAGCTCAGGGAACGTTGCAAA displayed a PBM binding z-score of 2.07.

In turn, CGTCCAAGTTCAGCAGGTCAGTGAAAGCGACGTG showed a PBM binding z-score of 1.17.

Take AATGCAGGGTCACTAGGCCAGAGTAGGTACGAAT: the PBM binding z-score was determined as 6.77.

Take TAGTCTAGGTCATGGGCCAGTATACCACGCGAAC: the PBM binding z-score was 6.37.

With CGAACTGGGTCATTGACAGGACAGTGAATAGTAA, the PBM binding z-score is 5.84.

With AGAACGACGGCACGCTGAGTTGATAGCAGAGTAG, the PBM binding z-score was -0.503.

Take TAGCCTACGTCAGATCGGGCCAGTATACGCTATA: the PBM binding z-score is -0.86.

With TAAGACAGGTGAAGGTAACTCAGGTACGCAGTCG, the PBM binding z-score was 1.38.

As for TGAATCAGGTTATAAGATCAGGGAACGTTGCAAA, the PBM binding z-score amounted to 0.863.

Regarding ACTAGCAGGCCAGGTTTGGGTCACTCAAACAAAG, the PBM binding z-score was found to be 0.025.

As for TCTTGTAGATCAAAAGGAGGTTAAGAAAGATCGA, the PBM binding z-score stood at 2.02.

For TTACCAAGGTGAAAGGACGTTGATGCACGCCTTG, the PBM binding z-score turned out to be 3.48.

Sequence ATCGAAAGGTAGTGAGGTGAGTATACAGAAAGGC returned a PBM binding z-score of 0.0693.

Take ACTAGCAGGCCAAGTTTGGGTCAATCAAACAAAG: the PBM binding z-score was determined as 0.263.

The sequence CGAACTAGGTCATTGACAGGAGAGTGAATAGTAA returned a PBM binding z-score of 6.44.

In turn, GCATATAGGTAATACAAGGGGAAAGTCCGATTGT registered a PBM binding z-score of 0.64.

CAAACTAGGTCAAGGTCATAGTCGGTTTGTGCCA returned a PBM binding z-score of 7.76.

Consider CAAACTAGCTCAAAGGTCAAAGTCGAGCCAACCA, for which the PBM binding z-score is 8.51.

As to TAGCTTAGGTCATTGGGCCAGTATAGTACGCATC, the PBM binding z-score turned out to be 3.44.

TGAATGAGGTTAAAGATCGGGGAACGTGGCGTCG returned a PBM binding z-score of 5.57.

As for CAGCCTAGATCAGGGCCAGTATAGGAGGAACGTT, the PBM binding z-score is -0.997.

In the case of ACTATTAGTTGAGACAAGGGCAACCGATAGGTTG, the PBM binding z-score came out at 0.412.

With GGAACGAGGGCATTCGAGTTGGTAGCATGGCGAT, the PBM binding z-score came to 0.442.

In the case of ATCTCTAGGTAAAAATTCAGTGAATCCCGAGGAT, the PBM binding z-score is 1.34.

Consider CCTACAGGGCCACGAAAGGTCATTGATTCAGTGA, for which the PBM binding z-score is 3.15.

In the case of CGTCCAAGGTCAATGCTAGGTCAGTGAGAGCATT, the PBM binding z-score stood at 4.72.

Another assay concerns PPARg:RXRa 30nM:10nM, anti-RXR (NR concentration 30 nM, RXRa partner concentration 10 nM). The assay is described as above. Put shortly:
as §1
Sequence TCTTGCAGATCAAAGGTTAAGAAAGCCGAAGCCT yielded a PBM binding z-score of 5.71.

As for CCGAGTGGGTTATGGGGCATTCAGGCAACGGTGA, the PBM binding z-score was determined as 1.55.

ATCTCTAGGTAAAGTTCACTGAAAGATCGATAGA showed a PBM binding z-score of 4.25.

With TGAATGAGGTGATAAGATCAGGGAACGTTGCAAA, the PBM binding z-score is 0.758.

Take AGCATGAGGTTATACGTAGATCAGGGAAGAAAGT: the PBM binding z-score worked out at 0.259.

Consider AGTCGAAGTTCAGGACGAGGTAACGTAAAGCACG, for which the PBM binding z-score stood at 0.224.

CCGACTGGGACATAAGGTTACCATAAGCCAGCCC showed a PBM binding z-score of 0.545.

ATACCAAGGTGGTCGTGAGGTCGTTGATACTAAC: the PBM binding z-score was -0.274.

The sequence AAAATGAGGTTATTAAGATCAGGGAATTGCGGTC returned a PBM binding z-score of 0.556.

For the sequence GCTGCTAGGTCAGTTTGGTCAGCTAACGGGTACG, the PBM binding z-score is -0.304.

With TCATGTAGGTAAAGGTGAAAGTCGAACGATATGA, the PBM binding z-score is 4.32.

Turning to CAAACTAGTTCACCGGAAGGTCAAAGTCCGCATG, the PBM binding z-score was 0.587.

Consider CGTCCAAGTTCAGAGAGGTCAGTGAATGCCGAGT, for which the PBM binding z-score was -0.176.

As to CCTCGGAGGACTACAGGAGGTCAGAGCTGCCAGA, the PBM binding z-score is -0.885.

Regarding TGAATGAGGTTATAAGCTCAGGGAACGTTGCAAA, the PBM binding z-score is 0.7.

Regarding CGTCCAAGTTCAGCAGGTCAGTGAAAGCGACGTG, the PBM binding z-score was -0.436.

AATGCAGGGTCACTAGGCCAGAGTAGGTACGAAT displayed a PBM binding z-score of 3.41.

TAGTCTAGGTCATGGGCCAGTATACCACGCGAAC gave a PBM binding z-score of 3.68.

With CGAACTGGGTCATTGACAGGACAGTGAATAGTAA, the PBM binding z-score worked out at 2.72.

With AGAACGACGGCACGCTGAGTTGATAGCAGAGTAG, the PBM binding z-score was -0.345.

Turning to TAGCCTACGTCAGATCGGGCCAGTATACGCTATA, the PBM binding z-score was -0.34.

Consider TAAGACAGGTGAAGGTAACTCAGGTACGCAGTCG, for which the PBM binding z-score came to 1.67.

TGAATCAGGTTATAAGATCAGGGAACGTTGCAAA: the PBM binding z-score came out at 0.155.

Consider ACTAGCAGGCCAGGTTTGGGTCACTCAAACAAAG, for which the PBM binding z-score was -0.537.

With TCTTGTAGATCAAAAGGAGGTTAAGAAAGATCGA, the PBM binding z-score is 2.91.

For the sequence TTACCAAGGTGAAAGGACGTTGATGCACGCCTTG, the PBM binding z-score was found to be 1.96.

ATCGAAAGGTAGTGAGGTGAGTATACAGAAAGGC showed a PBM binding z-score of 0.155.

ACTAGCAGGCCAAGTTTGGGTCAATCAAACAAAG: the PBM binding z-score is -0.327.

For CGAACTAGGTCATTGACAGGAGAGTGAATAGTAA, the PBM binding z-score was 3.96.

The sequence GCATATAGGTAATACAAGGGGAAAGTCCGATTGT registered a PBM binding z-score of 0.337.

Regarding CAAACTAGGTCAAGGTCATAGTCGGTTTGTGCCA, the PBM binding z-score stood at 6.24.

For CAAACTAGCTCAAAGGTCAAAGTCGAGCCAACCA, the PBM binding z-score stood at 8.32.

TAGCTTAGGTCATTGGGCCAGTATAGTACGCATC came in with a PBM binding z-score of 1.

In turn, TGAATGAGGTTAAAGATCGGGGAACGTGGCGTCG came in with a PBM binding z-score of 3.66.

Consider CAGCCTAGATCAGGGCCAGTATAGGAGGAACGTT, for which the PBM binding z-score was -0.386.

As to ACTATTAGTTGAGACAAGGGCAACCGATAGGTTG, the PBM binding z-score was found to be 0.214.

In the case of GGAACGAGGGCATTCGAGTTGGTAGCATGGCGAT, the PBM binding z-score was -0.573.

On to ATCTCTAGGTAAAAATTCAGTGAATCCCGAGGAT, for which the PBM binding z-score was 0.671.

CCTACAGGGCCACGAAAGGTCATTGATTCAGTGA displayed a PBM binding z-score of 0.825.

CGTCCAAGGTCAATGCTAGGTCAGTGAGAGCATT came in with a PBM binding z-score of 2.14.
